TEAD-YAP block: TEAD-YAP interaction inhibition. HEK-TIYL cells, TEAD-Gal4/YAP UAS-luciferase luminescence. inhibition, % at 9.12 µM. hit rate 1.4% among 640,000. AID 1259422; in the data active means inhibition above about 32%;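 further: 0% = median of test compound wells and 100% = reference inhibitor wells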
GPR151 activ: activators of human GPR151; activation, % at 11.2 µM; PathHunter beta-arrestin GPR151 cells, luminescence; hit rate 1% among 650,000; Q8TDV0; in the data active means activation above about 4.9%;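 further: 0% = median of compound wells and 100% = cells with positive control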
FBW7 activator: human FBW7 E3 ligase activation, primary screen; Q969H0; hit rate 0.13% among 650,000; AlphaScreen FBW7–phospho-cyclin E peptide binding, activator screen; normalized activity (activation), % at 26.1 µM; in the data active means normalized activity above about 1.9%;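 further: purified mutant Fbw7 with reduced substrate affinity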
MITF primary: human MITF inhibition, primary screen. inhibition, % at 2.6 µM. hit rate 0.91% among 650,000. AlphaScreen MITF homodimerization, bead proximity signal. O75030; in the data active means inhibition above about 50%;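 further: 0% = vehicle wells with protein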
GPR151 confirm: human GPR151 activation, confirmation screen; shares compounds with GPR151 activ; activation, % at 11.2 µM; GPR151 PathHunter beta-arrestin cells, luminescence, 90 min; % of EA-reagent control over plate median; 6,700 tested, under 10 active;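 active means mean percent activation across replicates above the confirmation screen cutoff of 4.91%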
GPR119 ag: counter-screen for GPR151 activators: effect on human GPR119; shares compounds with GPR151 activ; GPR119 PathHunter beta-arrestin cells, luminescence, 90 min; 0 = compound-well median, 100 = enzyme-acceptor control; activation, % at 11.2 µM; hit rate 0.3% among 6,700; AID 1508611;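 active means mean percent activation in the counterscreen above 29.09%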;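 further: counterscreen on off-target GPR119 to flag nonselective hits from the GPR151 activator screen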
Target sequence (Q8TDV5 whole entry, looked up): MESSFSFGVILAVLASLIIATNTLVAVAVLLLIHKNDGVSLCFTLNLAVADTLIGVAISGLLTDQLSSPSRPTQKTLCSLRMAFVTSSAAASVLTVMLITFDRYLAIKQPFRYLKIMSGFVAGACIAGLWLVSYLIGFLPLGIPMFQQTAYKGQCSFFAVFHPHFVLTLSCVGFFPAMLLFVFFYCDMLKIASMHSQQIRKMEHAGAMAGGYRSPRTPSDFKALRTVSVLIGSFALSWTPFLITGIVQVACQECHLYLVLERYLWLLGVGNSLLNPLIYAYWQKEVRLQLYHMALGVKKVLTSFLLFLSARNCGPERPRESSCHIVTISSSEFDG
An asterisk follows results filed as active; · = no result shown. An excerpt weighted towards active compounds, which were near 3.5% of everything screened.

SMILES	TEAD-YAP block	GPR151 activ	FBW7 activator	MITF primary	GPR151 confirm	GPR119 ag
CC1CCc2onc(C(=O)N3CCC4(CC3)CC(O)(c3nccn3C)CO4)c2C1 (centres undefined)	1.7	1.0	-0.3	2.1	·	·
CC/C(C)=C(\C#N)c1nc2ccccc2[nH]1	-43.9	5.7*	0.0	-5.2	0.6	11.0
CC(Oc1ccc(Br)cc1)C(=O)Nc1ccccc1 (centres undefined)	0.9	-1.1	-0.2	-15.8	·	·
CCOC(=O)c1ccc(NS(=O)(=O)c2ccc3c4c(cccc24)C(=O)N3CC)cc1	12.8	2.3	0.3	24.5	·	·
CCOc1ccc(/C=N/N2C(=O)c3cccc4cccc(c34)C2=O)cc1	-6.7	-0.5	0.0	-8.2	·	·
c1ccc2c(-c3nc(NC4CC4)c4ncn(C5CCCCC5)c4n3)csc2c1	-13.3	7.5*	-0.2	-2.8	-0.6	-16.4
O=C(O)CN1CCOCCOCCN(CC(=O)O)CCOCCOCC1	3.3	5.9*	-0.1	3.0	0.5	-3.1
COc1cccc(-c2noc(-c3cccc(Cl)c3)n2)c1	-14.4	-0.1	0.2	-20.5	·	·
CCC(Sc1nc2cc3c(cc2c(=O)n1CCCCCC(=O)NCc1ccc(OC)cc1)OCO3)C(=O)Nc1ccccc1OC (centres undefined)	-10.0	0.7	-0.1	-7.6	·	·
CCCOc1ccc(C(=O)Nc2sc3c(c2C(=O)OCC)CCCC3)cc1	-1.6	7.4*	0.6	9.1	-0.4	7.7
COc1ccc2c(c1)CC(C(=O)Nc1nc3ccc(-c4cn[nH]c4)cc3s1)CO2 (centres undefined)	19.7	-0.9	0.7	13.9	·	·
CS(=O)(=O)c1ccc(NC(=O)CO)c([N+](=O)[O-])c1	1.7	1.6	-0.1	9.6	·	·
O=C(NCC1COC2(CCCC2)O1)c1ccccc1 (centres undefined)	-13.1	0.1	-0.1	-4.6	·	·
Cc1cnc(Nc2ccccc2)nc1NCCOc1ccccc1	7.2	6.0*	-0.1	-5.6	0.6	0.6
CCC1CN(Cc2nc3ccccc3[nH]2)Cc2cc(OC)ccc2O1 (centres undefined)	1.6	-1.0	-0.3	-16.2	·	·
CCOc1ccccc1N(C)C(=O)c1nn(-c2cc(OC)cc(OC)c2)c(=O)c2ccccc12	-0.6	6.6*	0.2	9.2	-0.3	-5.9
CC[C@H](C)NC(=O)CCCc1nnc2n(CCC(C)C)c(=O)c3sccc3n12	1.4	-0.5	0.0	2.4	·	·
COc1ccc(Br)c(C(=O)N/C(=C/c2cccc([N+](=O)[O-])c2)C(=O)Nc2cc(Cl)ccc2C)c1	10.0	0.2	0.0	-6.9	·	·
Cc1nn(-c2ccccc2)c(Cl)c1/C=N\O	-5.4	5.1*	-0.1	-5.0	2.9	4.8
Cc1cc(C(=O)COc2ccccc2C(N)=O)c(C)n1Cc1cccs1	13.4	0.4	0.0	2.4	·	·
O=C(NC1CCCCC1)c1nn2c(C(F)(F)F)cc(-c3ccccc3)nc2c1Br	1.1	5.0*	-0.1	-0.1	0.3	0.9
Cc1cccc(NC(=O)CN(c2ccc(Br)c(C)c2)S(C)(=O)=O)c1	2.5	10.1*	0.2	11.3	0.2	-4.4
COCCNC(=O)/C(C#N)=C/c1ccc(-c2cc(Cl)ccc2Cl)o1	-2.5	-0.5	-0.1	-6.4	·	·
C#CCOc1ccc(Cl)cc1C1C2=C(CC(C)(C)CC2=O)N(C)C2=C1C(=O)CC(C)(C)C2	2.0	5.1*	0.1	2.6	0.8	10.0
CSc1ccc(C2SCC(=O)N2c2ccc(F)cc2F)cc1 (centres undefined)	10.5	-0.9	0.0	-6.8	·	·
SMILES	TEAD-YAP block	GPR151 activ	FBW7 activator	MITF primary	GPR151 confirm	GPR119 ag
O=C1CCCN1CCCNc1nccc(NC2CC2)n1	-10.3	5.5*	0.1	-11.1	0.1	-4.3
CCc1nn(C(CC)C(=O)NC2CCCC2)c(=O)c2cc3oc(C)cc3n12 (centres undefined)	4.9	12.8*	-0.3	3.7	-0.2	-1.3
COc1cccc(-c2cc(C(=O)N3CCOCC3)c3ccccc3n2)c1	11.2	0.3	-0.1	-2.0	·	·
COc1ccc(C2CC(=O)C3=C(C2)NC(C)=C(C(=O)OC2CCCCC2)C3c2ccccc2F)cc1OC (centres undefined)	18.0	-0.8	0.7	9.7	·	·
COc1ccc(Cl)cc1NC(=O)Cn1cnc2c(nnn2Cc2ccccc2)c1=O	5.9	-1.0	0.3	11.2	·	·
O=C(Nc1ccc(C(=O)N2CCCC2)cc1)c1ccc(Br)o1	-23.1	-8.6	0.0	-4.8	·	·
Cc1cnc(Nc2ccc3ncccc3c2)nc1NCCN(C(C)C)C(C)C	4.5	5.4*	0.2	-4.5	1.2	3.0
OC1CCN(Cc2ccc3ccccc3c2)CC1	4.2	0.9	0.0	-1.1	·	·
NC(=O)Cc1cn(-c2ccc(N3CCCC3CO)nn2)c2ccccc12 (centres undefined)	-0.8	-2.2	0.1	-2.8	·	·
